Screening data from PubChem BioAssay.
SMN2 splice enh: increases expression of the SMN2 splice variant; HEK293 SMN2-luciferase splicing reporter, luminescence, 30-36 h; Potency, µM (highest dose often 46.1 µM), usual class: activators; 210,000 compounds, 2.8% hits; AID 1458; also: nearly all actives have a fitted effect of over 55% in size
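HEK293 cells carry an SMN2 minigene-luciferase reporter in which exon 7 inclusion puts luciferase in frame. Cells were seeded at 2000 cells/well, attached for 10-12 hours, then exposed to compounds for 30-36 hours at 37C before ONE-Glo luminescence.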
FLuc counter: inhibits or activates purified firefly luciferase, miR-21 counter-screen; purified FLuc, Km substrates, luminescence inhibition; 360,000 compounds, 6.9% hits; Potency, µM (top dose mostly 57.5 µM), hits mostly inhibitors; also: nearly all actives have a fitted effect of over 55% in size
Target sequence (P08659 whole entry, looked up): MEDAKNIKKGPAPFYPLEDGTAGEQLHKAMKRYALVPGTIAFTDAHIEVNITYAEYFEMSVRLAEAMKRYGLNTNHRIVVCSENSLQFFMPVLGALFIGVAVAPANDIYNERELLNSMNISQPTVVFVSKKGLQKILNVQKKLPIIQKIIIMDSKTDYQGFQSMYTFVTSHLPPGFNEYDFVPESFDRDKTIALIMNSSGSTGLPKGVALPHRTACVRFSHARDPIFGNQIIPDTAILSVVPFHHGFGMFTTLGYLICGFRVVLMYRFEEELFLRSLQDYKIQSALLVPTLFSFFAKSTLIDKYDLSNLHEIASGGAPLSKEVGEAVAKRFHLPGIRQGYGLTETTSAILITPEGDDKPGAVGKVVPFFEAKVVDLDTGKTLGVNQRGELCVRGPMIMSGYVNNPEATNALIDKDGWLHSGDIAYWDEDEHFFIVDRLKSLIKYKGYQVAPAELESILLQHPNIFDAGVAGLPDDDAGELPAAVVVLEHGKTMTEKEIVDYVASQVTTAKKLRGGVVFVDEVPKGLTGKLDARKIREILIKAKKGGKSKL
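Biochemical qHTS of compounds, final roughly 60 µM downward over six points, against 10 nM purified firefly luciferase using Km concentrations of substrates (10 uM D-luciferin, 10 uM ATP) in Tris acetate pH 7.5 buffer; luminescence output.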
ELG1 DNA repair: blocks ELG1-dependent DNA repair in HEK293T cells | HEK293T ELG1-luciferase reporter, luminescence, 16 h; DNA damage induced by 5-fluorouridine | Potency, µM (highest dose often 46.1 µM), usual class: inhibitors | 330,000 compounds, 2.3% hits; also: nearly all actives have a fitted effect of over 55% in size
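Step one: seed 2,000 cells per well. Step two: pin-transfer compound or DMSO alongside 5-fluorouridine. Step three: incubate 16 hr, 37 °C, 5% CO2. Step four: add ONE-Glo, wait 30 min, read luminescence.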
NPC1 prom act: activators of NPC1 promoter. Huh7 NPC1 promoter luciferase reporter, 24 h. Potency, µM (top dose mostly 9.22 µM), hits mostly activators. 320,000 compounds, 2.4% hits; also: nearly all actives have a fitted effect of over 60% in size
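Compounds in DMSO were transferred onto Huh7 NPC1-luciferase reporter cells pre-incubated 2 h; after 24 h at 37 °C, Amplite reagent was dispensed and luminescence recorded 10 min later.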
Rab9 prom act: Rab9 promoter activation. Huh7 Rab9 promoter-luciferase reporter, luminescence, 24 h. Potency, µM (doses to about 9.22 µM), actives largely listed as activators. 320,000 compounds, 2.8% hits. AID 485297; also: nearly all actives have a fitted effect of over 60% in size
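Promoter activation is measured as luciferase luminescence in Huh7 cells stably transfected with a Rab9 promoter–luciferase construct, following 24 h compound exposure at 37 °C and 10 min reagent incubation at ambient temperature.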
ELG1 genotox: induces genotoxicity in HEK293T cells with luciferase-tagged ELG1; 330,000 compounds, 1.3% hits; AID 504466; HEK293T ELG1-luciferase reporter, luminescence, 16 h; Potency, µM (highest dose often 46 µM), actives largely listed as activators; also: nearly all actives have a fitted effect of over 60% in size
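After overnight (16 hr) compound treatment at 37 °C, ELG1-luciferase HEK293T cells were lysed with ONE-Glo; luminescence quantified 30 min later at room temperature.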
Numbers stand for hits; . = inactive; ? = inconclusive; / = not tested or not shown; [ ] = another dose, or the depositor's remark. An excerpt weighted towards active compounds, which were near 9.2% of everything screened. Calls follow the shape of the dose curve; as a rule, active = well fitted curve in the direction sought with a large enough effect; inconclusive = small, poorly fitted or top-dose-only effect, or another doubt; inactive = no such curve, though single readings can be large; an effect the other way counts as inactive or inconclusive.

SMILES	SMN2 splice enh	FLuc counter	ELG1 DNA repair	NPC1 prom act	Rab9 prom act	ELG1 genotox
CCCCOc1ccc(N=Cc2ccc[nH]2)cc1	/	3.8µM	?	.	.	.
O=C1NC(=S)CN1c1ccccc1	/	?	.	.	.	.
O=C(OCC1COc2ccccc2O1)c1c(F)cccc1F (centres undefined)	/	15.1µM	?	.	.	?
COc1ccc(/C(N)=N/OC(=O)c2cccs2)cc1	/	1.9µM	?	1.4µM	1.3µM	8.2µM
Cc1ccc(CNC(=O)COC(=O)c2cncc(Br)c2)cc1	.	.	.	.	.	.
O=C(NC1CCCCC1)c1n[nH]c2c1CCCCC2	/	0.38µM	?	?	0.089µM	?
Cc1cc2ncc(-c3ccc(Cl)cc3)cn2n1	11µM	2.7µM	?	3.5µM	1.4µM	?
Cc1ccc(NC(=O)Nc2cccs2)c(Cl)c1	.	8.5µM	/	/	/	/
CCCc1cc(C(=O)NC2CCCC2)no1	13µM	?	?	?	?	10µM
Cc1nn(-c2ccccc2)c(OC(=O)C(C)(C)C)c1Sc1ccccc1	.	?	/	/	/	/
CCCCCCCCCCCCCCCCCCc1ccc(C(=O)/C=C/C(=O)O)cc1	.	/	/	/	/	/
Cc1ccccc1N1CCN(S(=O)(=O)c2nnc(NC(=O)c3ccccc3)s2)CC1	/	.	/	/	/	/
COc1ccc(C(=O)NCCONC(=O)c2ccc(OC)cc2)cc1	/	.	.	.	.	.
COc1ccccc1C(=O)Nc1nc2cc3c(cc2s1)OCO3	/	0.54µM	?	1.8µM	1.6µM	?
O=C(NCCOc1ccccc1)c1ccccc1Cl	/	8.5µM	?	0.63µM	0.45µM	4.6µM
COc1cccc(CN(C)CC(=O)Nc2sc3c(c2C#N)CCC3)c1OC	.	.	11.6µM	.	.	.
S=C(Nc1ccccc1)c1nc2ccccc2s1	11.2µM	?	?	?	2.51µM	?
O=C(N/N=C/c1cc([N+](=O)[O-])ccc1O)c1cccc2cc[nH]c12	/	.	4.6µM	.	.	.
COc1ccccc1/C=C/C(=O)c1ccccc1	/	1.9µM	?	?	?	?
CC(C)CNC(=O)C1CCN(Cc2ccc(OCc3ccccc3)cc2)CC1	?	16.9µM	?	.	?	.
Cc1ccc(-c2csc3nc(SCC(N)=O)n(Cc4ccccc4)c(=O)c23)cc1	.	.	23µM	.	.	.
COc1ccccc1-c1cc(C(=O)N/N=C/C=C/c2ccccc2[N+](=O)[O-])c2ccccc2n1	.	.	16.4µM	.	.	.
OC(Cc1nc2ccccc2[nH]1)c1ccccc1Cl (centres undefined)	.	24µM	?	.	.	.
Cc1cccc(CCNC(=O)c2cnc3c(C)cccn3c2=O)c1	/	4.26µM	/	/	/	/
CN(Cc1cccs1)C(=O)c1ccc(Cl)c(S(=O)(=O)N2CCCCCC2)c1	/	/	20.6µM	/	/	.
SMILES	SMN2 splice enh	FLuc counter	ELG1 DNA repair	NPC1 prom act	Rab9 prom act	ELG1 genotox
Cc1occc1C(=O)N1CCN(c2ccc([N+](=O)[O-])cc2)CC1	/	.	.	.	.	.
COc1ccc(C(=O)Nc2ccc3ccccc3c2)cc1OC	/	9.5µM	?	2.8µM	?	?
CC(=O)c1cccc(NC(=O)Nc2sc3nc4n(c(=O)c3c2C)CCC(C)CC4)c1 (centres undefined)	.	.	/	/	/	/
CCCC(=O)Nc1ccc2c(c1)nc1n2CCN(CCOC)C1	/	.	.	.	.	.
COc1cccc(-c2csc(NC(=O)Nc3ccccc3)n2)c1	/	13µM	?	.	.	.
COc1ccc2oc(C(=O)OCC(=O)N3CCN(S(=O)(=O)c4ccccc4)CC3)c(C)c2c1	/	.	.	.	.	.
COC(=O)CCS(=O)(=O)c1nc(-c2ccccc2)cc(C(F)(F)F)n1	13µM	.	?	.	.	.
CCOc1ccc(CNC(=O)c2ccc3nc(CC)c(CC)nc3c2)cc1	/	.	/	/	/	/
CCOP(=O)(OCC)c1ccc2ccc3ccccc3c(=O)c2c1	/	/	?	/	/	.
Cc1cccc(NC(=O)CCc2c(C)nn(-c3ccc(N4CCOCC4)nn3)c2C)c1	/	15.1µM	?	.	.	.
O=c1cc(-c2ccc(O)cc2)oc2cc(O)cc(O)c12	22.4µM	/	/	?	.	/
COc1ccc(NC(=O)CSc2nnc(CC(=O)Nc3ccc(F)cc3)n2C)cc1	/	.	.	.	.	.
Nc1c(C(=O)O)cnc2c(-c3ccc(Cl)cc3)cnn12	11µM	3µM	?	1.4µM	1µM	?
Cc1ccc(-c2cc(C(F)(F)F)n3nc(-c4ccc(Cl)cc4)cc3n2)cc1	.	.	/	/	/	/
CCOC(=O)c1cc2c(=O)c3cc(C)ccc3oc2nc1C	/	1.9µM	?	2.82µM	3.16µM	?
Cc1ccc(Cl)cc1NC(=O)CN1C=NS(=O)(=O)c2ccccc21	/	.	/	/	/	/
CCn1c(SCC(=O)Nc2ccc(C(C)=O)cc2)nc2ccccc21	?	?	?	?	?	16.4µM
CCOC(=O)CSc1nc(N)c(C(=O)Nc2ccc(N(C)C)cc2)s1	.	8.5µM	.	.	.	.
CCOC(=O)c1sc(=NC(=O)c2ccc(C)cc2)n(C)c1C	22.4µM	?	?	.	?	?
CC(=O)c1cccc(NC(=S)NC(=O)c2ccc(C)cc2Cl)c1	?	15.1µM	?	.	?	.
Cc1cc2nc(-c3ccc[nH]c3=O)[nH]c2cc1C	/	0.338µM	?	?	0.501µM	?
Cc1cc(C)c2oc(-c3cccc(NC(=O)c4ccco4)c3)nc2c1	.	2.69µM	/	/	/	/
O=c1[nH]c(=S)c2[nH]c(=O)n(-c3ccccc3)c2[nH]1	.[9.22 µM]	/	/	/	/	/
Cc1nn(Cc2ccc([N+](=O)[O-])cc2)c(=O)n1-c1c(F)cccc1F	.	.	.	.	.	.
Cc1cc(C)nc(NS(=O)(=O)c2ccc(NC(=S)NC(=O)CC(C)C)cc2)n1	.	.	.	.	.	.
